In all, about 69,000 compounds went through this assay and about 8,600 (12%) showed an effect of 50% or more. This is one part of a sample in which strong results are shown more often than they occur.
System: Plasmodium berghei
Test: Screen against P. berghei liver stage (PbLuc), transformed with Luciferase, at 10uM
Format: functional, HepG2
Settings: tested at 10 uM

Question: For `CS(=O)(=O)c1ccccc1C(=O)NCC1Cc2ccccc2O1` (stereo unspecified), which INHIBITION is on record?
Answer: -9.76%

Question: `O=C(C1CC=CC1)N1C[C@@H]2CN(Cc3ccsc3)CCO[C@@H]2C1` was tested. Which INHIBITION did it give?
Answer: 53.2%

Question: `CC(C)COCC(NC(=O)c1cc[nH]n1)c1ccco1` (stereo unspecified) was tested. Which INHIBITION did it give?
Answer: 53.8%

Question: For `COCCN1CCC2(CCC(=O)N2Cc2csc(C)n2)CC1`, which INHIBITION is on record?
Answer: -45.8%

Question: Which INHIBITION does the source give for `Cc1ccc(CN2CC[C@H]3OCC[C@@H](c4nc(C)no4)[C@H]3C2)cc1` here?
Answer: 36.4%

Question: With `COc1ccc(-c2cc(C3CCN(C(C)=O)CC3)ccn2)cc1` as the molecule, how does the INHIBITION read?
Answer: -24.1%

Question: With `O=C(Nc1cnn(CC(F)F)c1)c1cccc(-n2cnnn2)c1` as the molecule, how does the INHIBITION read?
Answer: 20.6%

Question: How did the INHIBITION turn out when `CN(C)C(=O)N1CCCC2(CCN(Cc3ccc(Cl)c(F)c3)C2)C1` (stereo unspecified) was run?
Answer: 16.9%

Question: For `Cc1ccc(C(=O)N2CCCC(n3cncn3)C2)o1` (stereo unspecified), which INHIBITION is on record?
Answer: 60.1%

Question: For `CCC1CN(C)c2ccccc2CN1C(=O)Nc1ccc(C)cc1` (stereo unspecified), which INHIBITION is on record?
Answer: 14%

Question: Which INHIBITION does the source give for `Cc1cncc(NC(=O)c2ccc(CN3CCCC(C(N)=O)C3)cc2)c1` (stereo unspecified) here?
Answer: 23%

Question: For `NC(=O)c1ccc(CN2CCCC(O)C2)cc1` (stereo unspecified), which INHIBITION is on record?
Answer: -6.32%

Question: For `CCOCCCn1c(NC(=O)c2cc(C)on2)nc2ccccc21`, which INHIBITION is on record?
Answer: 64.9%

Question: For `O=C([C@@H]1COC[C@H]2CN(c3ccncn3)C[C@H]21)N1CCCC1`, which INHIBITION is on record?
Answer: -10.3%

Question: With `CC(=O)N1CCC(N[C@@H]2CO[C@H](CNC(=O)c3cccs3)[C@H]2O)CC1` as the molecule, how does the INHIBITION read?
Answer: 60.9%

Question: For `Brc1cnc(NCc2ccccc2N2CCOCC2)nc1`, which INHIBITION is on record?
Answer: -31.7%

Question: How did the INHIBITION turn out when `CCC(C)C(=O)N(C)Cc1cc(F)ccc1N1CCC(OC)CC1` (stereo unspecified) was run?
Answer: 33.7%

Question: How did the INHIBITION turn out when `CSCC[C@H](NC(C)=O)c1nc(CCc2ccccc2)n[nH]1` was run?
Answer: -47.9%

Question: Which INHIBITION does the source give for `CN1CC[C@@H]2[C@@H](CO[C@H]2CNC(=O)c2nccn2C)C1` here?
Answer: -17.7%

Question: `CC(C)N(Cc1ccccc1)C(=O)NCCNC(=O)c1cccnc1` was tested. Which INHIBITION did it give?
Answer: -17.8%

Question: Which INHIBITION does the source give for `Cc1ccc(N2CCCC(N(C)Cc3nc(C)c(C)o3)C2)nn1` (stereo unspecified) here?
Answer: 40.9%

Question: With `Cc1nc(N2CCC(O)(c3ccccc3)CC2)c2c(C)nn(C)c2n1` as the molecule, how does the INHIBITION read?
Answer: 28.4%

Question: With `N#Cc1ccc(Nc2nc3c(s2)C(=O)CN(CC2CC2)C3)cc1` as the molecule, how does the INHIBITION read?
Answer: -15.2%

Question: For `COc1ccc(F)c(CN2CCCC3(CCN(S(C)(=O)=O)C3)C2)c1` (stereo unspecified), which INHIBITION is on record?
Answer: 47%

Question: For `O=C(NCC(O)COc1ccc(C(F)(F)F)cc1)Nc1nncs1` (stereo unspecified), which INHIBITION is on record?
Answer: 14.8%

Question: With `Cc1nn(C)c(N2CCOCC2)c1CNC1COc2ccccc2C1` (stereo unspecified) as the molecule, how does the INHIBITION read?
Answer: 5.03%

Reference: ChEMBL document CHEMBL4513216, “Probing the Open Global Health Chemical Diversity Library for Multistage-Active Starting Points for Next-Generation Antimalarials” (ACS Infect Dis, 2020)
